From PubChem BioAssay
In the library only some 2.9% were active in any assay of this set; here they are far more common.
Nrf2 activator = qHTS of Nrf2 Activators; AREc32 ARE-luciferase reporter (MCF7-derived line), luminescence, 24 h; Potency, µM (top dose mostly 46.1 µM), for inactives: top-dose activation, usual class: activators; 0.31% of 410,000 active; note: % of control where 0% means no effect; nearly all actives have a fitted effect of over 65% in size
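Each well held 1000 AREc32 cells, which were incubated with compound for 24 hr at 37 deg C after overnight attachment, and ARE reporter activity was quantified by firefly luciferase luminescence.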
Nrf2 block = Nrf2 qHTS screen for inhibitors. A549 ARE-Fluc reporter, luciferase luminescence, 18-24 h. Potency, µM (doses to about 46 µM), for inactives: at the top dose activity change, negative = inhibition, usual class: inhibitors. 2.1% of 360,000 active. AID 504444, 2011; note: % is set by controls: 0 for no effect and ±100 for the full control effect; nearly all actives have a fitted effect of over 60% in size
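Reporter: ARE-Fluc in A549. Exposure: 18-24 h, 37 °C, 5% CO2, 5% FBS OPTI-MEM. Readouts: fluorescent cytotoxicity (CellTiter-Fluor), then luminescent Nrf2 signal after BugLite.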
ATXN2 expr inh = Primary qHTS for Inhibitors of ATXN expression; HEK-293 ATXN2-luciferase reporter, luminescence, 24 h; Potency, µM (series often up to 57 µM), without a hit: at the top dose activity change, negative = inhibition, most hits filed as inhibitors; 0.72% of 360,000 active; AID 1745845, 2022; note: % is set by controls: 0 for no effect and ±100 for the full control effect; nearly all actives have a fitted effect of over 55% in size
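qHTS (up to 57 uM final) was run with 24 h compound exposure of reporter cells at 37 °C. Each well was multiplexed: SteadyGlo luminescence measured ATXN2-luciferase expression after a fluorogenic Gly-Phe-AFC viability readout (25 uM final).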
A549 tox = Nrf2 qHTS screen for inhibitors: counterscreen for cytotoxicity; A549 ARE-Fluc cells, CellTiter-Fluor viability, 18-24 h; Potency, µM (doses to about 46 µM), inactives show top-dose activity change, negative = cytotoxicity, actives largely listed as inhibitors; 0.16% of 390,000 active; AID 504648, 2011; note: % is set by controls: 0 for no effect and ±100 for the full control effect
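A549 ARE-Fluc cells in 5% FBS OPTI-MEM, 5000 cells/well, rested 2 h then exposed to compounds in concentration-response for 18-24 h at 37 °C. Viability by CellTiter-Fluor fluorescence (Ex 405/Em 525) after 30 min; luciferase luminescence (BugLite, 15 min, RT) read afterwards.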
S2 tox = Viability Counterscreen for Primary qHTS for Inhibitors of ATXN expression; S2 cells (HEK-293 line with an ATXN2-luciferase reporter) viability, CellTiter-Fluor protease fluorescence, 24 h; Potency, µM (titrated, usually from 56.7 µM), hits mostly cytotoxic; 0.49% of 400,000 active; note: nearly all actives have a fitted effect of over 40% in size
Starred values were filed as active, the others as inactive; i = inactive; ? = inconclusive; . = not tested or not shown; ! = repeats disagree; [ ] = remark or other dose. Calls come from the whole dose curve; as a rule, active = well fitted curve in the direction sought with a large enough effect; inconclusive = small, poorly fitted or top-dose-only effect, or another doubt; inactive = no such curve, though single readings can be large; an effect the other way counts as inactive or inconclusive. Potency is the fitted concentration of half-maximal effect.

SMILES	Nrf2 activator	Nrf2 block	ATXN2 expr inh	A549 tox	S2 tox
CN1CC[C@]23c4c5ccc(O)c4O[C@H]2[C@@H](O)CC[C@H]3[C@H]1C5	.	.	10%[116 µM]	.	i
c1ccc(-c2nn(-c3ccccc3)[n+](-c3ccccc3)n2)cc1	0%	21µM*	?	-7%	?
C=CC[C@@H](CC(=O)N(CCO)Cc1ccccc1)C(=O)NC[C@H](OC(=O)[C@@H](CC=C)CC(=O)OC(C)(C)C)c1ccccc1	-4%	?	?	-19%	?
Sc1ccccc1Cl	.	.	-4%	.	i
CN(C)S(=O)(=O)c1ccc(C(=O)NCCSc2c(-c3ccccc3)[nH]c3ccccc23)cc1	5%	-27%[9.27 µM]	-36%	-8%	?
COc1cc(OC)c(NS(=O)(=O)c2cc(-c3cnc(C4CC4)o3)ccc2C)cc1Cl	8%	.	-2%	-9%	?
CCCC1=Nc2cc(C(=O)NC3CCC(C)CC3)ccc2Sc2ccccc21 (stereo not drawn)	-1%	6%	.	-7%	.
Fc1ccc([C@@H]2CCNC[C@H]2COc2ccc3c(c2)OCO3)cc1	-4%	-3%	32µM*!	?	28µM*
COC1CCC(OC2CC(C3(C)CCC4(CC(O)C(C)C(C(C)/C=C(\C)C(=O)C(C)CC(C)C(=O)O)O4)O3)OC3(OC(C4OC(O)(CO)C(C)CC4C)CC3C)C2C)OC1C (stereo not drawn)	8%	0.41µM*	?	0.65µM*	.
COc1ccc(C(=O)Nc2ccc(S(=O)(=O)N(Cc3ccccc3)c3ccccc3)cc2)cc1	1%	7.3µM*	-18%	-1%	i
COC(=O)C[C@]1(C(=O)OC)CN(C#N)N(c2ccc(Cl)cc2)C12c1ccccc1-c1ccccc12	-2%	?	4µM*	?	5.6µM*
O=c1[nH]c2ccccc2n1C1CCN(C(CCc2ccccc2)c2nnnn2C2CCCC2)CC1 (stereo not drawn)	1%	.	25µM*	.	?
COc1ccc(-c2ccc3c(c2)CN(c2cccc(Cl)c2)Cc2cnnn2-3)cc1	0%	.	-8%	.	i
CCCNC(=O)c1cc2c(c(-c3cccc(-c4cc5ccccc5o4)c3)n1)[C@H](CCO)N(C(=O)NC(C)C)C2	0%	.	?	.	?
CC(c1ccccc1)[n+]1ccccc1 (stereo not drawn)	-1%	18µM*	1%	-3%	?
CCOC(=O)C1=C(CN2CCN(c3ccc(C)cc3C)CC2)NC(=O)NC1c1ccc(OC)cc1 (stereo not drawn)	-1%	15µM*	.	-29%	.
COC(=O)C1=C(c2ccc(OCc3ccccc3)cc2)C[C@@H]2CC[C@H]1N2C(=O)NCc1ccccc1OC	0%	.	-28%	.	?
CCOc1ccccc1NC(=O)c1sc2nc3c(cc2c1N)CN(Cc1ccccc1)CC3	1%	?	.	3%	.
CCOC(=O)[C@]12Cc3cc4ccccc4cc3[C@H]1N(Cc1ccccc1)C(=O)c1ccccc12	-3%	.	?	.	20µM*
CSCC[C@@H](NC(=O)[C@@H](Cc1ccccc1)NC(=O)CNC(=O)CNC(=O)[C@@H](N)Cc1ccc(O)cc1)C(=O)O	.	.	5%	.	.
C[C@]12CC[C@H]3[C@@H](CCC4=CC(=O)CC[C@@]43C)[C@H]1CC[C@H]2O	.	.	-1%	.	.
COC1=CC(=O)[C@]2(C=C1OC)OC[C@@H]1Oc3c(ccc4c3C=CC(C)(C)O4)C(=O)[C@@H]12	6%	0.65µM*	?	-10%	?
O=C(CCC1CCCC1)c1c(O)c2ccccc2oc1=O	6%	21µM*	?	?	?
COc1ccccc1C(=O)Nc1ccc2nc(SCC(=O)N(C)c3ccccc3)sc2c1	-1%	1%	?	-4%	?
CCN1CCN(C(=O)Cc2ccc(Nc3ncc(F)c(Nc4ccc(C(=O)Nc5ccccc5Cl)cc4)n3)cc2)CC1	.	.	24µM*	.	.
SMILES	Nrf2 activator	Nrf2 block	ATXN2 expr inh	A549 tox	S2 tox
CC(=O)NC(Cc1ccc(N(CCCl)CCCl)cc1)C(=O)O (stereo not drawn)	-1%	-1%	?	4%	i
CC1Sc2c(C(=O)O)c(=O)c3cc(F)c(N4CCNCC4)cc3n21 (stereo not drawn)	.	.	6%	.	i
COC(=O)C1=C(c2ccc(OCc3ccccc3)cc2)C[C@@H]2CC[C@H]1N2C(=O)NCCCc1ccccc1	0%	15µM*	1%	-18%	i
NC(=O)c1cccn(Cc2ccc(C(F)(F)F)cc2)c1=O	3%	16µM*	-14%	-3%	i
CCCCC[C@@H]1CCCCC[C@@H](O)C[C@H](O)[C@H](O)/C=C/C(=O)O1	-1%	.	6%	.	i
CCC(=O)C(CCN(C)C)(c1ccccc1)c1ccccc1	.	.	-17%	.	i
CC(=O)OC1CCC2(C)C(CCC3C2CC(=O)C2(C)C3CC(N3CC3)C2C(C)=O)C1 (stereo not drawn)	?	14%	-21%	18µM*	?
CN1CCN=C(c2ccccc2)c2cc(Cl)ccc21	.	.	.	.	i
CCN(CCNc1ccc([N+](=O)[O-])c2cccnc12)S(=O)(=O)c1ccccc1	1%	19%	4%	-9%	i
O=c1c2ccccc2nc(-c2ccco2)n1-c1ccc(Br)cc1	-1%	5%	0%	-11%	i
COC(=O)C1=C(c2ccc(OC(F)(F)F)cc2)C[C@@H]2CC[C@H]1N2C(=O)N1CCC(C)CC1	4%	18µM*	?	-7%	28µM*
Clc1ccccc1N1CCNCC1	.	.	7%	.	i
CCCC[N+]1(C)[C@H]2CC(OC(=O)[C@H](CO)c3ccccc3)C[C@H]1[C@H]1O[C@H]12 (stereo partly drawn)	.	.	4%	.	.
CC(=O)C1C(N2CC2)CC2C3CCC4=CC(=O)CCC4(C)C3CCC21C (stereo not drawn)	1%	-16%	-17%	16µM*	?
N#CC1c2ccccc2-n2nncc2CN1Cc1cc(Cl)cc(Cl)c1 (stereo not drawn)	-2%	9%	4.5µM*	-1%	3.5µM*
Nc1c(C(=O)OCc2ccccc2)c2nc3ccccc3nc2n1Cc1cccs1	9%	23µM*	-26%	?	?
Cc1cnc(C)c(Nc2nc(C(N)Cc3ccc(C(F)(F)F)cc3)cs2)n1 (stereo not drawn)	-4%	.	?	.	?
CN(C)CCc1c[nH]c2ccccc12	.	.	27%[222 µM]	.	i
CCOC(=O)[C@]12Cc3cc(Cl)ccc3[C@H]1N(C(C)C)C(=O)c1ccccc12	-3%	.	5.6µM*	.	6.3µM*
COc1ccc(-n2c(-c3ccco3)nc3c(cnn3-c3ccc(Cl)cc3)c2=O)cc1	0%	26µM*	-14%	-3%	i
COc1cc2cc(c1Cl)N(C)C(=O)CC(OC(=O)C(C)N(C)C(C)=O)C1(C)OC1C(C)C1CC(O)(NC(=O)O1)C(OC)C=CC=C(C)C2 (stereo not drawn)	-1%	?	-12%	-18%	?
CCC(C)C1NC(=O)C2CCCN2C(=O)C(CC(C)C)OC(=O)CCNC(=O)C(C)N(C)C(=O)C(C(C)C)N(C)C1=O (stereo not drawn)	4%	5.2µM*	?	8.2µM*	?
Oc1ccc2c3c1OC1c4[nH]c5ccccc5c4C[C@@]4(O)C(C2)N(CC2CC2)CC[C@]314 (stereo partly drawn)	6%	-9%	5%	-2%	i
